# In PubChem BioAssay (NCI):
# The panel holds about 83,000 compounds, 20% with a hit somewhere; the sample as a whole holds those more often.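 96-well plates, one dose, 48 hours. Percent growth reported; active if below 10.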 A number with no mark means an inactive call. Activity calls are given as the source filed them.
# System: A498 renal
# Experiment: NCI-60 one-dose screen, 48 h (100 = growth as untreated, 0 = no growth, -100 = all killed)
# Conditions: 10 µM unless noted
# Description: Growth inhibition of the A498 human tumor cell line is measured as a screen for anti-cancer activity. Cells are grown in 96 well plates and exposed to the test compound for 48 hours. Compounds are tested at a single concentration, which is 10^-5 M for most compounds. The reported endpoint is percent growth (GI% or GIPRCNT), where numbers from 0 - 100% represent growth inhibition, and numbers from -100% - 0 represent cell death. For example, a value of 40 represents 60% growth inhibition. A value of 0 means no net growth occurred over the course of the experiment. A value of -40 indicates 40% of cells at the beginning of the experiment died by the end of the experiment. A value of -100 means all cells are dead at the end of the experiment.
# NCI-60 Human Tumor Cell Lines Screen was performed using the standard one-dose NCI protocol, which is described in more detail at https://dtp.cancer.gov/discovery_development/nci-60/default.htm.
# Compounds with GIPRCNT values below 10 were considered active. Activity score was based on GIPRCNT using the following formula: […]
# Score is 0 for GIPRCNT values of 100 or above, 50 for GIPRCNT values of 0, and 100 for GIPRCNT values of -100.
row,Structure (SMILES),growth
1,CCNc1ccc2ccccc2c1N=Nc1ccc(N=Nc2ccccc2)cc1,137%
2,Cn1c(=O)c2[nH]c(CCCCC(=O)O)nc2n(C)c1=O,113%
3,CCc1ccccc1C(=O)N(CC)CC,86.1%
4,Oc1cccc(CNC2CCCCC2)c1,136%
5,OC1Cc2ccccc2C1,82.9%
6,Cc1ccc(NCN2C(=O)c3ccccc3C2=O)c(C)n1,88.7%
7,S=CN1CCCCC1,105%
8,Nc1cc(F)ccc1[N+](=O)[O-],102%
9,CC(C)(CC(=O)O)CC(=O)O,93.7%
10,C#CC(O)c1ccccc1 (stereo not given),94.2%
11,COc1c(CNC(=O)CCl)cc2[nH]c(C)cc2c1CNC(=O)CCl,84.4%
12,CC(=O)NC(O)C(Cl)Cl (stereo not given),94.3%
13,COc1ccc2c(Cl)cc(NC(=O)Nc3c(C)cccc3C)nc2c1,36.1%
14,Nc1ncnc(Nc2ccccc2)n1,128%
15,Cc1ccc(S(=O)(=O)CCCl)cc1,95.2%
16,CCCCCC(=O)OCCC1CCCCC1,79.3%
17,Cc1ccc(S(N)(=O)=O)cc1Cl,106%
18,NNc1ncnc2nc[nH]c12,55.1%
19,Cn1c(=O)c2nc3c(=O)n(C)c(=O)n(C)c3nc2n(C)c1=O,126%
20,NNc1ncnc2c1ncn2C1OC(CO)C(O)C1O (stereo not given),43%

row,Structure (SMILES),growth
1,OCCc1ccc(Cl)cc1,106%
2,C=C(c1ccc(N(C)C)cc1)c1ccc(N(C)C)cc1,78.8%
3,COc1ccc(NNS(=O)(=O)O)cc1,69.5%
4,Cc1cc(C(=O)c2ccccc2)cc(C)c1O,98%
5,COc1ccc(C2CC(c3ccccc3)=Nc3ccccc3S2)cc1 (stereo not given),91.8%
6,O=C(Oc1ccccc1Cl)c1ccc(Cl)cc1Cl,94.2%
7,CC(CO)(CO)C(=O)O,85.3%
8,Nc1ccccc1SC1CC(=O)N(c2ccc(Cl)c(Cl)c2)C1=O (stereo not given),84.8%
9,CCOC(=O)c1ccc(Nc2sc(C(=O)c3ccc(Br)cc3)c(N)c2C#N)cc1,-8.46% (active)
10,CC(=O)Oc1c(Cl)cccc1-c1ccccc1,96.9%
11,C=C1C(=O)C2CCC1C2 (stereo not given),93.7%
12,O=c1cc(Cl)nc2ccccn12,103%
13,CCNC(=O)Oc1ccc[nH]c1=O,116%
14,N#CC1(O)CCCCC1,87.9%
15,C/C(=N\O)c1ccccn1,108%
16,ClCc1cccc2c(CCl)cccc12,107%
17,CNc1ccccc1C(N)=O,121%
18,CN(C)c1ccc(/C=C/C(=O)c2ccc(NC(N)=O)cc2)cc1,115%
19,CC(C)c1ccccc1NC(=O)N1CCC(C(C)C)CC1,99.3%
20,COc1cc(N)c2ncccc2c1Cl,97.1%
